Here are results for six compounds from PubChem BioAssay (NCATS).

Structures are written as SMILES. Records with an inconclusive call do not appear. Calls of active or inactive are those of the source. Unless noted, calls follow the shape of the full dose curve.

In assay [1] the target is Estrogen receptor (Homo sapiens) (UniProt P03372). The assay can be described thus: qHTS assay for small molecule antagonists of estrogen receptor alpha signaling (AID 588513; active = well fitted curve in the direction sought with a large enough effect in the signal ratio, with a control signal flat, not every such curve was filed as active; the % refers to the signal ratio; also: potency is read from the fitted curve at half-maximal effect). An outline of the steps:
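ER-alpha-UAS-bla GripTite HEK 293 cells in 2% charcoal/dextran-treated FBS medium; compounds titrated (1:2, duplicate), then stimulated with 0.5 nM 17-beta-estradiol for 18 h at 37C. CCF4 beta-lactamase fluorescence; Hill-fit IC50 and efficacy.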
On the technique in general: qHTS replaces the single test concentration by a dilution series.

Assay [2] has the same target. The assay can be described thus: qHTS assay for small molecule agonists of estrogen receptor alpha signaling (AID 588514). Also: nearly all actives have a fitted effect of over 70% in size. Also: potency is read from the fitted curve at half-maximal effect.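 As to activation: 0% = vehicle only and 100% = reference agonist.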 An outline of the steps:
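Reporter-gene assay. […] controls beta-lactamase in HEK 293 GripTite cells; after 18 hrs with compound, CCF4 substrate is added for 2 hrs and fluorescence is read.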

The target of assay [3] is Peroxisome proliferator-activated receptor delta (Homo sapiens) (UniProt Q03181). The assay can be described thus: qHTS assay for small molecule agonists of peroxisome proliferator-activated receptor delta signaling (AID 588534).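 Also: 0% = DMSO basal wells and 100% = positive control agonist at 10 µM.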 An outline of the steps:
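Reporter cells were plated and held 5 hrs at 37 C before compounds were added. After 18 hrs at 37 C, CCF4 dye was loaded for 2 hrs at RT and fluorescence measured.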

Assay [4] has as its target Peroxisome proliferator-activated receptor gamma (Homo sapiens) (UniProt P37231). The assay can be described thus: qHTS assay for small molecule agonists of peroxisome proliferator-activated receptor gamma signaling (AID 588536; active = well fitted curve in the direction sought with a large enough effect in the signal ratio, with a control signal flat, not every such curve was filed as active; the % refers to the signal ratio;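 also: 0% = DMSO basal wells and 100% = rosiglitazone at 2 µM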). An outline of the steps: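 HEK293 UAS-bla reporter line, 1% charcoal/dextran FBS; titration, 16 h, 37 C; CCF4 loading 2 h RT; fluorescence 460/530 nm. Normalized to rosiglitazone 2 uM = 100%, DMSO = 0%.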

Assay [5] shares this target. The assay can be described thus: qHTS assay for small molecule antagonists of peroxisome proliferator-activated receptor gamma signaling (AID 588537; active = well fitted inhibition curve with a large enough effect in the signal ratio, with a control signal flat, not every such curve was filed as active; the % refers to the signal ratio;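 also: reporter cells co-stimulated with 50 nM rosiglitazone agonist during compound treatment; % of control where 0% means no effect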). An outline of the steps:
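Inhibitors of agonist-stimulated UAS-bla reporter activity were sought in HEK293 cells; rosiglitazone (50 nM) defined full signal and DMSO baseline. Curves fitted to Hill model gave IC50 and efficacy.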

For assay [6], the target named is Vitamin D3 receptor (Homo sapiens) (UniProt P11473). The assay can be described thus: qHTS assay for small molecule antagonists of vitamin D receptor signaling (AID 588541).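 Also: receptor activated by calcitriol during compound treatment; series mostly up to about 77 µM; % is scaled to controls: 0 for no effect and ±100 for the full control effect.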 An outline of the steps: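 Antagonist-mode beta-lactamase reporter assay: HEK293T VDR-UAS-bla cells were exposed to titrated compound alongside 1-alpha,25-dihydroxyvitamin D3 at 3 nM final for 16 h. Values were normalized to the 50 nM agonist control and DMSO basal, with IC50 and efficacy from Hill equation fits.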

The nature of assay [7]: qHTS assay for small molecule agonists of retinoid X receptor alpha signaling (AID 588544).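 As to activation: 0% = DMSO basal wells and 100% = reference agonist.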 The conditions noted are these: HEK293T RXRa-UAS-bla, beta-lactamase reporter, 18 h; 530 nm emission.
Assay [8] concerns the target Retinoic acid receptor RXR-alpha (Homo sapiens) (UniProt P19793). Described as above.
Assay [9] addresses Thyroid hormone receptor beta (Homo sapiens) (UniProt P10828). The assay can be described thus: qHTS assay for small molecule agonists of thyroid hormone receptor beta signaling (AID 588545). An outline of the steps:
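In this cell-based screen, titrated compounds act on HEK 293 cells held in medium with 2% charcoal/dextran FBS, NEAA and pyruvate for 18 hrs at 37 C. Responses are expressed relative to T3 (10 nM) as 100% and basal DMSO as 0%.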

Assay [10] can be described thus: qHTS assay for small molecule antagonists of retinoid X receptor alpha signaling (AID 588546; active = well fitted inhibition curve with a large enough effect in the signal ratio, with a control signal flat, not every such curve was filed as active; the % refers to the signal ratio;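 also: cells stimulated with 9-cis-retinoic acid as agonist; % is scaled to controls: 0 for no effect and ±100 for the full control effect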). The conditions noted are these: HEK293T RXRa-UAS-bla, beta-lactamase ratio, antagonist mode; measured here: W530 green channel, cytotoxicity proxy. An outline of the steps:
(§1)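 Beta-lactamase reporter inhibition, read as CCF4 fluorescence ratio (ex 405, em 460/530 nm) after 2 h at RT. HEK293T UAS-bla cells, 2500/well, were stimulated with 9-cis-RA at 500 or 100 nM final alongside test compound for 18 h at 37 C.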

The target in assay [11] is Retinoic acid receptor RXR-alpha (Homo sapiens) (UniProt P19793). Described as above. The conditions noted are these: HEK293T RXRa-UAS-bla, beta-lactamase ratio, antagonist mode. An outline of the steps:
as §1

Assay [12] concerns the target Thyroid hormone receptor beta (Homo sapiens) (UniProt P10828). The assay can be described thus: qHTS assay for small molecule antagonists of thyroid hormone receptor beta signaling (AID 588547; active = well fitted inhibition curve with a large enough effect in the signal ratio, with a control signal flat, not every such curve was filed as active; the % refers to the signal ratio;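 also: cells stimulated with 0.4 nM T3 agonist during compound exposure; series mostly up to about 77 µM; % is scaled to controls: 0 for no effect and ±100 for the full control effect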). The conditions noted are these: TR-UAS-bla HEK293, beta-lactamase ratio, antagonist mode, 18 h. An outline of the steps:
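Inhibition of T3-driven (0.4nM final) beta-lactamase reporter activity was measured over 0.59 nM to 92 uM compound after 18 h at 37 C. The cells were GripTite HEK293 TR-UAS-bla in charcoal/dextran-stripped serum, with CCF4 ratio read-out and IC50 from Hill fits.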

Assay [13] in a line: qHTS assay for small molecule activators of the p53 signaling pathway (AID 651743; active = well fitted activation curve with a large enough effect in the signal ratio, not every such curve was filed as active; the % refers to the signal ratio; also: series mostly up to about 92 µM; % of control where 0% means no effect). The conditions noted are these: HCT-116 p53RE-bla, beta-lactamase FRET ratio, 16 h; activation: stronger effect = higher value. An outline of the steps: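 Screen for p53 pathway agonists uses stably transfected p53RE-bla HCT-116 cells, 4,000 per well, treated 16 h at 37 C with compounds in DMSO.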
Assay [14] in a line: qHTS assay for environmental chemicals that activate the Aryl hydrocarbon Receptor (AhR) signaling pathway (AID 651777; active = well fitted curve in the direction sought with a large enough effect; an effect the other way counts as inactive or inconclusive; also: % of control where 0% means no effect; nearly all actives have a fitted effect of over 15% in size). The conditions noted are these: 1A2-DRE human hepatoma cells, luciferase, 24 h; activation: stronger effect = higher value. An outline of the steps:
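Stable CYP1A2 promoter/DRE-luciferase human hepatoma line treated 24 hr; One-Glo luminescence, 30 min RT.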

In assay [15] the target is Peroxisome proliferator-activated receptor alpha (Homo sapiens) (UniProt Q07869). The assay can be described thus: qHTS assay for small molecule agonists of the peroxisome proliferator-activated receptor alpha (PPARalpha) signaling pathway (AID 651778; active = well fitted curve in the direction sought with a large enough effect; an effect the other way counts as inactive or inconclusive; also: % of control where 0% means no effect). The conditions noted are these: PathHunter PPARalpha complementation, chemiluminescence, 6 h; max response: stronger effect = higher value. An outline of the steps: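 Chemiluminescence from complemented enzyme reported PPARalpha activation in cells after 6 hr of compound treatment at 37 C. The detection reagent was incubated for 60 min at room temperature, and compounds were scored as agonists.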

Assay [16] in a line: qHTS assay for small molecule agonists of the antioxidant response element (ARE) signaling pathway measured by Nrf2-dependant transcriptional activity (AID 720636; active = well fitted curve in the direction sought with a large enough effect in the repeat runs; an effect the other way counts as inactive or inconclusive;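 also: HepG2 cells with an ARE-driven luciferase reporter; % of control where 0% means no effect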). An outline of the steps:
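Reporter gene assay, HepG2 ARE-luc: 16 hr compound, 37 C, 5% CO2; read-out luciferase luminescence.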

A short description of assay [17]: qHTS assay for small molecule agonists of the antioxidant response element (ARE) signaling pathway measured by Nrf2-dependant transcriptional activity - cell viability counter screen (AID 720653; active = well fitted curve in the direction sought with a large enough effect in the repeat runs; an effect the other way counts as inactive or inconclusive; also: % is scaled to controls: 0 for no effect and ±100 for the full control effect). The conditions noted are these: ARE-bla HepG2 viability, CellTiter-Glo ATP luminescence, 16 h; max response: stronger effect = lower value. An outline of the steps: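 Cytotoxicity counter screen: intracellular ATP quantified by CellTiter-Glo luminescence in the same ARE-bla HepG2 plates, after 16 h compound exposure and a 2 h beta-lactamase substrate step.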

Assay [18] in a line: qHTS assay for cell viability of HEK293 cells (AID 743288; active = well fitted curve in the direction sought with a large enough effect; an effect the other way counts as inactive or inconclusive; also: % is scaled to controls: 0 for no effect and ±100 for the full control effect; nearly all actives have a fitted effect of over 50% in size). The conditions noted are these: ATP luminescence (CellTiter-Glo), 18 h; max response: stronger effect = lower value. An outline of the steps: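 Parental HEK293 cells, 2,000 per well, preincubated at least 5 h at 37 C, then exposed to compounds in DMSO for 18 h at 37 C. Viability by CellTiter-Glo ATP luminescence after 30 min at room temperature.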

Assay [19] is described as follows: qHTS assay for cell viability of the p53RE-bla HCT-116 cell line (AID 743292; active = well fitted curve in the direction sought with a large enough effect; an effect the other way counts as inactive or inconclusive; also: % is scaled to controls: 0 for no effect and ±100 for the full control effect; nearly all actives have a fitted effect of over 55% in size). An outline of the steps: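 Readout: CellTiter-Glo luminescence after 30 min RT. Treatment: compounds in DMSO, 16 h, 37 C. Cells: CellSensor p53RE-bla HCT-116, 4,000/well, preincubated 5 h.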
In assay [20] the target is Nuclear receptor subfamily 1 group I member 2 (Rattus norvegicus) (UniProt Q9R1A7). The assay can be described thus: qHTS assay for small molecule activators of the rat pregnane X receptor (rPXR) signaling pathway (AID 651751; call rule not given here; also: 0% is about no effect). The conditions noted are these: rPXR reporter cells, luciferase (One-Glo), 24 h.
Chain of Nuclear receptor subfamily 1 group I member 2 (Rattus norvegicus) (Q9R1A7 whole entry, looked up): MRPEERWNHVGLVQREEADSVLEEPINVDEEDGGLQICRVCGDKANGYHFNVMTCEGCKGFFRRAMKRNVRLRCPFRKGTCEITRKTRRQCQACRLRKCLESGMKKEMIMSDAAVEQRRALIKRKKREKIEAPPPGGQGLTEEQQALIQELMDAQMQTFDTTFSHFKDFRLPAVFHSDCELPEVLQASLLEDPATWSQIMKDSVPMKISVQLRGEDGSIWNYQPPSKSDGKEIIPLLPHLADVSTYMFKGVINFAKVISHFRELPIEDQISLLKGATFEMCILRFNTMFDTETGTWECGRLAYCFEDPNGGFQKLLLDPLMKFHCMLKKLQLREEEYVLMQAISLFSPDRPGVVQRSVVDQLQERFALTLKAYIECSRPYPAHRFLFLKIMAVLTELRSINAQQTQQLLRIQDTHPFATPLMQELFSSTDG

Chain of Peroxisome proliferator-activated receptor gamma (Homo sapiens) (P37231 whole entry, looked up): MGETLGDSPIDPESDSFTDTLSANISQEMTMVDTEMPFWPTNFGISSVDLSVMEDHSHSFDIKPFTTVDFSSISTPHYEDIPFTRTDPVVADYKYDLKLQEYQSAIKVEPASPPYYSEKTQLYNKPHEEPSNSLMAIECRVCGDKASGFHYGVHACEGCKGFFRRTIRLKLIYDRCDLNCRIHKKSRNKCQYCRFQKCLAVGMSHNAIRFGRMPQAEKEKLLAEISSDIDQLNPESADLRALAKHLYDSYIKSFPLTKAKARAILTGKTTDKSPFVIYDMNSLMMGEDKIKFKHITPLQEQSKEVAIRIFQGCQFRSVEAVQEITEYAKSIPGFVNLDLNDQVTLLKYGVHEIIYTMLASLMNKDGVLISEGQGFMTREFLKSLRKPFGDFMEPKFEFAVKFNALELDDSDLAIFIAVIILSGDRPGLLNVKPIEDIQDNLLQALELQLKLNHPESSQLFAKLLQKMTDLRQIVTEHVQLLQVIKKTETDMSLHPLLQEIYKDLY
Chain of Thyroid hormone receptor beta (Homo sapiens) (P10828 whole entry, looked up): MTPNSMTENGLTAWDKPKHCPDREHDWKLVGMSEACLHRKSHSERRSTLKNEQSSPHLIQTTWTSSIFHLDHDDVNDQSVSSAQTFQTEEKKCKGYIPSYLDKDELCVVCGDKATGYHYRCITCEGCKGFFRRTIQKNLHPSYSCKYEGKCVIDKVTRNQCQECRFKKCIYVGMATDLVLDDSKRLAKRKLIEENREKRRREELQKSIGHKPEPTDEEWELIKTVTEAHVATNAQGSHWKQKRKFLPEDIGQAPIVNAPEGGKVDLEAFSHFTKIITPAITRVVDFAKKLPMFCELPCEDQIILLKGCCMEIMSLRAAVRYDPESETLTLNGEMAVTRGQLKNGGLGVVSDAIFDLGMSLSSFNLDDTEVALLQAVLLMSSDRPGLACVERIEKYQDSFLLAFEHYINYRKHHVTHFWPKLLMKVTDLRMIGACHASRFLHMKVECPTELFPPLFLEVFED
Chain of Retinoic acid receptor RXR-alpha (Homo sapiens) (P19793 whole entry, looked up): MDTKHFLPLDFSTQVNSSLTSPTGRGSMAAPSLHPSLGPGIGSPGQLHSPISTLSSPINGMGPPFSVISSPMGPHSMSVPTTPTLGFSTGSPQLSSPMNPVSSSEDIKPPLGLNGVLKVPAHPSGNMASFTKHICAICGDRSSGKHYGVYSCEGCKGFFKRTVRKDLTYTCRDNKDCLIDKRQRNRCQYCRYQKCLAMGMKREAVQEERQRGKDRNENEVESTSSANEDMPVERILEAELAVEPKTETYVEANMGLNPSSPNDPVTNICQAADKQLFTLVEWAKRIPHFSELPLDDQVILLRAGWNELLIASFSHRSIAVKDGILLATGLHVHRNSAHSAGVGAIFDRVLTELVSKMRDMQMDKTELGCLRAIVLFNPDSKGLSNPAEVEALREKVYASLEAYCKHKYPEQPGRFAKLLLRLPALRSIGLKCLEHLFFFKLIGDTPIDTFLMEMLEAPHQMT
Chain of Estrogen receptor (Homo sapiens) (P03372 whole entry, looked up): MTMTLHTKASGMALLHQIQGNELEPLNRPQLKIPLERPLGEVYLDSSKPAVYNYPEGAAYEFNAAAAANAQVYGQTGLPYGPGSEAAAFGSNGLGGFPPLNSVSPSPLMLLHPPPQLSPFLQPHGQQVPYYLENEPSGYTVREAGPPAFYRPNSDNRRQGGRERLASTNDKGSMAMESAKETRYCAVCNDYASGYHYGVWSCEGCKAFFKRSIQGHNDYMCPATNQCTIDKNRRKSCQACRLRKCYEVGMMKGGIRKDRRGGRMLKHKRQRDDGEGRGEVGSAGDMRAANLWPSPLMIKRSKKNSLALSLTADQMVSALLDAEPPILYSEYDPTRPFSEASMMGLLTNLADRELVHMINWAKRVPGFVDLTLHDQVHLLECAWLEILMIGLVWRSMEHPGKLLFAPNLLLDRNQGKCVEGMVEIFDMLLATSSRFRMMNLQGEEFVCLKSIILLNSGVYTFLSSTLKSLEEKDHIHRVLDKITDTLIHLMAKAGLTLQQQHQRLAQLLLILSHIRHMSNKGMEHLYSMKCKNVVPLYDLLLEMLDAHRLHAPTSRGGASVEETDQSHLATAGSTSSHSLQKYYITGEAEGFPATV
Chain of Vitamin D3 receptor (Homo sapiens) (P11473 whole entry, looked up): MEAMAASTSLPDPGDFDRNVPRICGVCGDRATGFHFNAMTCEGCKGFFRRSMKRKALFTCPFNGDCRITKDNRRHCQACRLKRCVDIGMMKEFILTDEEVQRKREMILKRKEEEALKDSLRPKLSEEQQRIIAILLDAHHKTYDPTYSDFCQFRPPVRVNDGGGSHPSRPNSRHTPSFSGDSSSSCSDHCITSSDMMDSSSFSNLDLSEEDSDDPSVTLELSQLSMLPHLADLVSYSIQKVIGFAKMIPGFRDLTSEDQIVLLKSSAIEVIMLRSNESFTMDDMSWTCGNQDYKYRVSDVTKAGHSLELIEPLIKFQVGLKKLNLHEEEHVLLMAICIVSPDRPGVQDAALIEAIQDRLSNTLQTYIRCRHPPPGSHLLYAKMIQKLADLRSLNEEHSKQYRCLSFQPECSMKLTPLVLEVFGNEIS
Chain of Peroxisome proliferator-activated receptor alpha (Homo sapiens) (Q07869 whole entry, looked up): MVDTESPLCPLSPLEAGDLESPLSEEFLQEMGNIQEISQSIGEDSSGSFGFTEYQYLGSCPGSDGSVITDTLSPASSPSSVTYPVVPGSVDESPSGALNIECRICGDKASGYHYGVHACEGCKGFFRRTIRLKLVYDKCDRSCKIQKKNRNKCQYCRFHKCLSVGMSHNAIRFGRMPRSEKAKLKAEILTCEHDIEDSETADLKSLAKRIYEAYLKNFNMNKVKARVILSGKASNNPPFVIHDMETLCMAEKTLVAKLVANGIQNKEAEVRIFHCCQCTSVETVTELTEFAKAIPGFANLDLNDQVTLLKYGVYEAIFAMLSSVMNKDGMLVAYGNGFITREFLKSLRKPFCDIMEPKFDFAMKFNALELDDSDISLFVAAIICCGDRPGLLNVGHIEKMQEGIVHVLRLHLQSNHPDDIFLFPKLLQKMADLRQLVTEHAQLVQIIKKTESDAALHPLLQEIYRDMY
Chain of Peroxisome proliferator-activated receptor delta (Homo sapiens) (Q03181 whole entry, looked up): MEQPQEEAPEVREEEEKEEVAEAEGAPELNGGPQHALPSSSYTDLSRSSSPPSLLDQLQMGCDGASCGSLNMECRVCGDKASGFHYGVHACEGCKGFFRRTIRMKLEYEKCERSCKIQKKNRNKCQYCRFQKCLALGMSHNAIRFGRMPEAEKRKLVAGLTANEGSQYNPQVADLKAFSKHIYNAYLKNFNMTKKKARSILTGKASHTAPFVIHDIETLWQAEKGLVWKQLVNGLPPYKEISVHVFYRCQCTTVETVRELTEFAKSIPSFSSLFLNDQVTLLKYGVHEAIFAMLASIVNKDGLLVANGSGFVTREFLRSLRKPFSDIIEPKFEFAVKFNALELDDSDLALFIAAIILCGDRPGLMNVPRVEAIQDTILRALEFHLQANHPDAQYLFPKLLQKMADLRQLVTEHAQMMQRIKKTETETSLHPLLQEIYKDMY

In the case of `O=S(=O)(c1ccc(O)cc1)c1ccc(O)cc1`, the Potency entry in assay [1], in assay [4], in [5], in [6], in assay [8] and in [9] was “inactive” throughout. The Potency result in assay [16] and in assay [19] was “inactive” each time. Besides, in assay [2], the Potency was 14.1 µM (active). The compound was called inactive in assay [3]. For the same compound, the max response in assay [7] is -2.49%; in assay [10], -5.39%; in [11] it was 15.4% (inactive); in assay [15], -4.37% (inactive); in assay [17] it was -5.42% (inactive); in [18], -8.18% (inactive). Further, in [20], the max response was -2.78% (inactive). Also, in [12], the activity change % (negative = inhibition) is 5% (inactive). Also, the activation in assay [13] is -2.48% (inactive); in assay [14], -1.25% (inactive).

On to `COP(=O)(OC)Oc1ccc([N+](=O)[O-])cc1`, for which the Potency result in assay [1], in assay [2], in [9], in assay [16] and in assay [19] was “inactive” in each case. For the same compound, the max response in assay [15] was -5.35% (inactive); in assay [17], -1.73% (inactive); in assay [18] it was -12.8% (inactive); in assay [20], -1.53% (inactive).

For the compound `c1cc[n+]2c(c1)-c1cccc[n+]1CC2`, in assay [1], the Potency is 25.1 µM [inhibitor] (active). Further, the Potency entry in assay [2], in [4], in assay [5], in assay [6], in assay [8] and in assay [9] was “inactive” each time. Also, the result in [3] was inactive. In addition, the max response is -27.8% in assay [7]; 2.2% in assay [10]; -20.8% (inactive) in assay [11]; -2.84% (inactive) in assay [15]; 1.16% (inactive) in assay [17]; -11.6% (inactive) in assay [18]. For the same compound, the activity change % (negative = inhibition) in assay [12] was 10.8% (inactive). Also, the activation in assay [14] was -0.462% (inactive).

On to `CCNC(=O)NC(=O)/C(C#N)=N/OC`, for which the Potency entry in assay [1], in [2], in assay [4], in assay [5], in [6] and in assay [8] was “inactive” throughout. The Potency entry in assay [9] and in assay [19] was “inactive” each time. Moreover, in [3], the compound was called inactive. In addition, the max response in assay [7] was 5.29%; in [10] it was -2.66%; in [11] it was 12.8% (inactive); in assay [15] it was 0.388% (inactive); in assay [17] it was -0.764% (inactive); in assay [18], -16.3% (inactive). The activity change % (negative = inhibition) in [12] was 5.55% (inactive). In assay [14], the activation is 0.625% (inactive).

As for `O=c1[nH]c2ccccc2c(=O)o1`, the Potency entry in [1], in [2], in assay [4], in assay [5], in assay [6] and in [8] was “inactive” in each case. The Potency entry in assay [9], in [16] and in [19] was “inactive” in each case. In [3], the compound was classed as inactive. Also, the max response in assay [7] is -6.9%; in assay [10], -14.4%; in assay [15], -3.96% (inactive); in [17], -1.48% (inactive); in assay [18] it was -10.1% (inactive); in assay [20], -5.81% (inactive). Further, in [12], the activity change % (negative = inhibition) is -10.7% (inactive). The activation in assay [13] was 1.12% (inactive); in [14], 0.82% (inactive).

On to `COC(=O)c1ccccc1S(=O)(=O)NC(=O)N(C)c1nc(C)nc(OC)n1`, for which the Potency entry in [1], in assay [2], in assay [4], in assay [5], in assay [8] and in assay [9] was “inactive” in each case. Also, the Potency result in assay [16] and in assay [19] was “inactive” each time. In addition, the compound was classed as inactive in [3]. Also, the max response in [10] was -8.58%; in [11], -3.24% (inactive); in assay [15], -1.41% (inactive); in assay [17] it was -4.72% (inactive); in [20], 0.907% (inactive). The activity change % (negative = inhibition) in [12] is 9.61% (inactive). For the same compound, the activation is 0.955% (inactive) in [13] and 0.249% (inactive) in assay [14].
